PubChem BioAssay (NCI)
About 83,000 compounds went through this panel and 20% of them were active in at least one assay; those are over-represented in the sample as a whole.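 Negative percent growth values reflect cell death: -40 means 40% of the cells present at the start died, and -100 means all died.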 Active and inactive are the calls of the source. The calls were made as follows: active = growth percent below 10; inactive = the rest.

tested on: PC-3 prostate; test: NCI-60 one-dose screen, 48 h (100 = growth as untreated, 0 = no growth, -100 = all killed); settings: 10 µM unless noted

Compound | growth
COc1ccc2c(c1)C(=O)c1c-2c(=O)n(CCCCCCC(=O)NO)c2ccccc12 | -8.27% (active)
CCC(C)(C)C(=O)O[C@H]1C[C@@H](C)C=C2C=C[C@H](C)[C@H](CC[C@@H]3C[C@@H](O)CC(=O)O3)[C@H]21 | 33.9% (inactive)
CCC1=C(c2ccc(OC)cc2)C(C)(C)Oc2c1ccc(O)c2CN1CCCC1 | 47.1% (inactive)
CCCCCCCCCCCCCCCCCC1=NC(C)(C)CN1CCO | -52.4% (active)
O=C(Nc1ccc(Cl)cc1)Nc1ccc(Nc2nncc3ccccc23)cc1 | 1.46% (active)
COc1cc(C2C=C(c3ccc(C)cc3)Nc3nc(SC)[nH]c(=O)c32)ccc1Oc1ccnc2cc(Cl)ccc12 (centres undefined) | 60.2% (inactive)
C=C(C[C@@](O)(C(=O)Oc1ccccc1)C(=O)C1CCCCC1)c1ccccc1 | 84.2% (inactive)
COc1ccc(-c2cncn2-c2ccc(-c3nc4cc(OC)c(OC)c(OC)c4s3)cc2)cc1N | 30.1% (inactive)
CCc1[nH]nc(-c2ccc(OC)cc2)c1-c1ccccc1OCCN(CC)CC | 76% (inactive)
COc1ncc(-c2ccc3nccc(C#CCN4CCN(S(C)(=O)=O)CC4)c3c2)cc1NS(=O)(=O)c1ccc(F)cc1F | 0.156% (active)
COc1ccc2c(c1)C(=O)c1c-2c(OCCCN(C)C)nc2cc(Br)ccc12 | 63.8% (inactive)
N#Cc1c(N)[nH]c(S)c1C#N | 87.9% (inactive)
Cc1ccc(NC(=O)Nc2ccc(-c3cccnc3)cc2N2CCC(CO)CC2)cc1 | 51.8% (inactive)
CCCCCCCCCCCCCCCCN=C(CC(=O)O)C(=O)O | 91.9% (inactive)
COc1ccc(CCN2CCCN3C2=Nc2ccccc2S3(=O)=O)cc1 | 38.5% (inactive)
Cc1nnc(Nc2ccc(NC(=O)Nc3ccc(Cl)cc3)cc2)c2ccccc12 | 22.8% (inactive)
CCCCCCCCCCSc1ncnc2nc[nH]c12 | 79.8% (inactive)
C=C(C[C@](O)(C(=O)/C=C/c1ccc(Cl)cc1)C(=O)OC)c1ccccc1 | 65.4% (inactive)
CN1C(=O)/C(=C/c2nc(-c3cccc(F)c3)n3ccccc23)c2ccccc21 | 81.6% (inactive)
O=C1C(=O)c2ccc(Br)cc2-c2cc(Br)ccc21 | 83.7% (inactive)
CCN1CCN(c2cc(-c3cn[nH]c3-c3cc(C)cc(OC)c3)nc(-c3cccnc3)n2)CC1 | 100% (inactive)
O=C(CN1CCCCC1)Sc1nnc2sc3ccccc3n12 | 93% (inactive)
CN1CCN(Cc2ccc(NC(=O)c3[nH]ncc3Nc3ccnc4ccnn34)cc2)CC1 | 55.9% (inactive)
O=C(Nc1ccc(Cl)cc1)Nc1ccc(Oc2nncc3ccccc23)cc1 | -29% (active)
CCCCCCCC/C=C/CCCCCCCC1=NC(C)(C)CN1CCO | 22.8% (inactive)
CN(CC(=O)N(Cc1ccc(C2CCCCC2)cc1)c1ccc(C(=O)O)cc1)S(=O)(=O)c1c(F)c(F)c(F)c(F)c1F | 10.4% (inactive)
CCN(CC)CCCNCCCNc1cc(OC)cc2cccnc12 | 82.4% (inactive)

tested on: SK-MEL-5 melanoma; test: as above; settings: 10 µM unless noted

Compound | growth
COc1ccc2c(c1)C(=O)c1c-2c(=O)n(CCCCCCC(=O)NO)c2ccccc12 | -85.7% (active)
CCC1=C(c2ccc(OC)cc2)C(C)(C)Oc2c1ccc(O)c2CN1CCCC1 | -97.6% (active)
CCCCCCCCCCCCCCCCCC1=NC(C)(C)CN1CCO | -65.3% (active)
O=C(Nc1ccc(Cl)cc1)Nc1ccc(Nc2nncc3ccccc23)cc1 | 7.12% (active)
COc1cc(C2C=C(c3ccc(C)cc3)Nc3nc(SC)[nH]c(=O)c32)ccc1Oc1ccnc2cc(Cl)ccc12 (centres undefined) | 63.1% (inactive)
C=C(C[C@@](O)(C(=O)Oc1ccccc1)C(=O)C1CCCCC1)c1ccccc1 | 96.3% (inactive)
CCCCCCCC1(C)NC(=O)NC1=O (centres undefined) | 106% (inactive)
CCOC(=O)c1c(C)c(C(=O)OCC)n(C)c1C | 126% (inactive)
COc1ccc(-c2cncn2-c2ccc(-c3nc4cc(OC)c(OC)c(OC)c4s3)cc2)cc1N | 26.9% (inactive)
CCc1[nH]nc(-c2ccc(OC)cc2)c1-c1ccccc1OCCN(CC)CC | 85.2% (inactive)
COc1ncc(-c2ccc3nccc(C#CCN4CCN(S(C)(=O)=O)CC4)c3c2)cc1NS(=O)(=O)c1ccc(F)cc1F | -92.3% (active)
COc1ccc2c(c1)C(=O)c1c-2c(OCCCN(C)C)nc2cc(Br)ccc12 | 87.4% (inactive)
N#Cc1c(N)[nH]c(S)c1C#N | 96.9% (inactive)
CC(O)c1nc2c(c(=O)n(C)c(=O)n2C)n1C (centres undefined) | 104% (inactive)
Cc1ccc(NC(=O)Nc2ccc(-c3cccnc3)cc2N2CCC(CO)CC2)cc1 | -46.1% (active)
CCCCCCCCCCCCCCCCN=C(CC(=O)O)C(=O)O | 113% (inactive)
COc1ccc(CCN2CCCN3C2=Nc2ccccc2S3(=O)=O)cc1 | 35.9% (inactive)
Cc1nnc(Nc2ccc(NC(=O)Nc3ccc(Cl)cc3)cc2)c2ccccc12 | 52.3% (inactive)
CCCCCCCCCCSc1ncnc2nc[nH]c12 | 56.4% (inactive)

Compound | growth
C=C(C[C@](O)(C(=O)/C=C/c1ccc(Cl)cc1)C(=O)OC)c1ccccc1 | 76% (inactive)
O=C(/C=C/c1ccccc1Cl)c1ccc(O)cc1 | 58.1% (inactive)
CC(=O)NC1(C(=O)O)CCCC1 | 112% (inactive)
CCOC(=O)c1cc(-c2cccnc2)nc2c(Cl)cc(Cl)cc12 | 101% (inactive)
CN1C(=O)/C(=C/c2nc(-c3cccc(F)c3)n3ccccc23)c2ccccc21 | 64% (inactive)
O=C1C(=O)c2ccc(Br)cc2-c2cc(Br)ccc21 | 63.3% (inactive)
CCN1CCN(c2cc(-c3cn[nH]c3-c3cc(C)cc(OC)c3)nc(-c3cccnc3)n2)CC1 | 81.9% (inactive)
ClC1=C(Cl)C(Cl)=C(Cl)C1=C/C=C/c1ccccc1 | -97.3% (active)
O=C(CN1CCCCC1)Sc1nnc2sc3ccccc3n12 | 99.2% (inactive)
CN1CCN(Cc2ccc(NC(=O)c3[nH]ncc3Nc3ccnc4ccnn34)cc2)CC1 | 71.6% (inactive)
CC1=CC(=O)C(C(C)=Nc2ccccc2Cl)C(=O)O1 (centres undefined) | 120% (inactive)
CSc1ncc2ncn(C3OC(CO)C(O)C3O)c2n1 (centres undefined) | 129% (inactive)
COc1ccc2nc3cc(Cl)ccc3c(Nc3cc(C(C)C)c(O)cc3C)c2c1 | -91% (active)
c1cnc2ccc3ncccc3c2c1 | 106% (inactive)
O=C(Nc1ccc(Cl)cc1)Nc1ccc(Oc2nncc3ccccc23)cc1 | -43.3% (active)
CCCCCCCC/C=C/CCCCCCCC1=NC(C)(C)CN1CCO | 3.21% (active)
CN(CC(=O)N(Cc1ccc(C2CCCCC2)cc1)c1ccc(C(=O)O)cc1)S(=O)(=O)c1c(F)c(F)c(F)c(F)c1F | 86.6% (inactive)
CCN(CC)CCCNCCCNc1cc(OC)cc2cccnc12 | 92.1% (inactive)
